# Data reported in PubChem BioAssay (NCATS).
# Results filed as inconclusive are left out. Unmarked numbers belong to inactive results. Activity calls are given as the source filed them. The call rests on the fitted dose curve; in most records, active means well fitted cell-killing curve with a large enough effect; inconclusive means small, poorly fitted or top-dose-only effect, or effect the other way; inactive means no such curve, though single readings can be large or run the other way.
# Test: qHTS of pediatric cancer cell lines to identify multiple opportunities for drug repurposing: Confirmatory screen for MG 63 (6-TG R) cells (AID 1347119); further: nearly all actives have a fitted effect of over 55% in size
# Settings: MG-63 (6-TG resistant) osteosarcoma viability; series mostly up to 45.9 µM; activity change, negative = cytotoxicity: at the top concentration
# Text: Drug repurposing or repositioning has been offered as a strategy for drug development in oncology programs. This approach has special potential for childhood cancers and other rare or orphan diseases, where the expected return on new drug development has been a disincentive to pharmaceuticals.
# In this project we exploit the poly-pharmacology of drugs to discover new indications via phenotypic screening of a panel of 19 well-characterized cell lines derived from solid tumors seen in children and adolescents. The goal is to identify approved drugs with previously unrecognized anticancer properties that has the potential to reveal new mechanisms and biological processes involved in carcinogenesis or drug resistance. We employed a titration-based paradigm (quantitative high-throughput screening or qHTS), where all compounds were tested at multiple concentrations for their effect on cell viability. Concentration-response curves (CRCs) were derived directly from the primary screen, and both potency and efficacy values were used to identify compounds with robust bioactivity profiles. We screened the NIH Chemical Genomics Center (NCGC) Pharmaceutical Collection (NPC) and Mechanism Interrogation Plate (MIPE) small molecule collections of approved and investigational compounds against these cell lines; and measured metabolically active cells after 48 hours of compound treatment as a proxy for cell viability.
# Assay Submitter: Nathalia J. Martinez, National Center for Advancing Translational Sciences, National Institutes of Health, Rockville, MD, USA; email: natalia.martinez@nih.gov
# [1] Shen, M et al. Quantitative high-throughput phenotypic screening of pediatric cancer cell lines identifies multiple opportunities for drug repurposing. Oncotarget 2017 Dec 19;9(4):4758-4772. PMID 29435139.
# The cells were obtained from University of North Carolina (UNC), Pediatric Preclinical Testing Program (PPT), and Coriell Institute (CI).
# qHTS cell viability assay:
# Cells were assayed in growth media at a density of 500-1,000 cells/well. Five microliters of cells were dispensed into 1,536-well, white, solid-bottom, TC-treated plates (Greiner Bio One) using a multidrop dispenser and incubated at 37 degrees C, 5% CO2, under a humidified atmosphere for 5 hours. Twenty-three nanoliters of compounds and controls (neutral control DMSO or positive control bortezomib at final concentration of 2.3 µM) were subsequently transferred by Kalypsys pintool. For primary screens, the MIPE collection was tested at 11-point dilutions (final concentrations range from 0.78 nM to 46 µM) and the NPC collection at 8-point dilutions (final concentrations range from 0.59 nM to 46 µM). Compounds tested in follow-up screens were assayed at 11-point dilutions. Cells were incubated for 48 hours, followed by addition of 3 µL of CellTiter-Glo (Promega). After a 15 min incubation at room temperature, samples were analyzed for luminescence intensity using a ViewLux High-throughput CCD imager equipped with clear filters.
# Potency means the concentration at half of the fitted maximal effect.
Structure (SMILES),Potency,"activity change, negative = cytotoxicity"
Nc1ccc2cc3ccc(N)cc3nc2c1,23.3 µM (active),–
CO[C@@H]1[C@@H](OC)[C@H](C)[C@@](O)(CC(=O)O)O[C@H]1[C@H](C)[C@H]1O[C@@]2(CC[C@@](C)([C@H]3CC[C@@](C)([C@@H]4O[C@@H]([C@H]5O[C@](C)(O)[C@H](C)C[C@@H]5C)C[C@@H]4OC4C[C@H](OC)[C@@H](OC)[C@H](C)O4)O3)O2)C[C@H](O)[C@H]1C (some centres not stated),0.522 µM (active),–
CC(=O)OCC(=O)[C@@]1(O)CCC2C3CCC4=CC(=O)CC[C@]4(C)C3[C@@H](O)C[C@@]21C (some centres not stated),–,2.16%
CCOC(=O)O[C@]1(C(=O)OCCl)CC[C@H]2[C@@H]3CCC4=CC(=O)C=C[C@]4(C)[C@H]3[C@@H](O)C[C@@]21C,–,-10.7%
CC[C@@]1(O)C(=O)OCc2c1cc1n(c2=O)Cc2c-1nc1ccccc1c2/C=N/OC(C)(C)C,0.0185 µM (active),–
Cc1cc(OCCOCC[N+](C)(C)Cc2ccccc2)ccc1C(C)(C)CC(C)(C)C,9.27 µM (active),–
CCCC(=O)O[C@]1(C(=O)COC(=O)CC)CC[C@H]2[C@@H]3CCC4=CC(=O)CC[C@]4(C)[C@H]3[C@@H](O)C[C@@]21C,–,26%
CCC(=O)O[C@]1(C(=O)COC)[C@@H](C)C[C@H]2[C@@H]3CCC4=CC(=O)C=C[C@]4(C)C3(F)[C@@H](O)C[C@@]21C (some centres not stated),26.1 µM (active),–
O=c1[nH]sc2cc(Cl)ccc12,20.8 µM (active),–
Cc1ccc(C(=O)Oc2ccc(C(O)CNC(C)(C)C)cc2OC(=O)c2ccc(C)cc2)cc1 (configuration not stated),–,-27.4%
CCC1(c2cnc[nH]2)Cc2ccccc2C1,14.7 µM (active),–
CCCCC(=O)OCC(=O)[C@H]1[C@H](C)C[C@H]2[C@@H]3C[C@H](F)C4=CC(=O)C=C[C@]4(C)[C@@]3(F)[C@@H](O)C[C@@]21C,18.5 µM (active),–
COc1c(C)c2c(c(O)c1C/C=C(\C)CCC(=O)OCCN1CCOCC1)C(=O)OC2,–,-18.1%
CCC1=C[C@@H]2CN(C1)Cc1c([nH]c3ccccc13)[C@@](C(=O)OC)(c1cc3c(cc1OC)N(C)[C@H]1[C@@](O)(C(=O)OC)[C@H](OC(C)=O)[C@]4(CC)C=CCN5CC[C@]31[C@@H]54)C2,0.0233 µM (active),–
CN(C)CCN(Cc1ccsc1)c1ccccn1,–,-14.9%
CC(=O)O[C@@H]1C(=O)O[C@@H]2[C@H]1OC(=O)[C@@H]2OC(C)=O,–,-18.4%
CCCCC(CC)CNC(=O)CC(C)OC(=O)CCC(=O)O (configuration not stated),–,-10.5%
Cc1nc(N)nc(N)c1-c1ccc(Cl)c(Cl)c1,–,-0.956%
CC(C)(C)CC(=O)OCC(=O)[C@@]1(O)CC[C@H]2[C@@H]3CCC4=CC(=O)C=C[C@]4(C)[C@H]3[C@@H](O)C[C@@]21C,–,-6.9%
C[C@]12CCC(=O)C=C1CC[C@@H]1[C@@H]2[C@@H](O)C[C@@]2(C)[C@H]1CC[C@]2(O)C(=O)COC(=O)CCC(=O)O,–,-0.777%
C[C@H]1C[C@H]2[C@@H]3CCC4=CC(=O)C=C[C@]4(C)[C@H]3C(=O)C[C@]2(C)[C@@]1(O)C(=O)CO,4.65 µM (active),–
CC(=O)OCC(=O)[C@@]1(O)[C@H](OC(C)=O)C[C@H]2[C@@H]3CCC4=CC(=O)C=C[C@]4(C)[C@@]3(F)[C@@H](O)C[C@@]21C,–,3.8%
